The source of these data is ChEMBL document CHEMBL4513216, “Probing the Open Global Health Chemical Diversity Library for Multistage-Active Starting Points for Next-Generation Antimalarials” (ACS Infect Dis, 2020).

Screen size: about 68,000 compounds; about 2,700 (4%) showed an effect of 50% or more. This is one part of a sample in which strong results are shown more often than they occur.

In the test the test system is Plasmodium berghei. As to the kind of experiment: Screen against P. berghei liver stage (PbLuc), transformed with Luciferase, at 2uM. The format is functional, HepG2. The note with it: tested at 2 uM.
On to `O=C1C[C@H]2[C@@H](CCN2C(=O)Cc2ccccc2)N1Cc1cccnc1`, for which the INHIBITION is on record as 30.4%.
On to `CC(C)=CCN1C[C@@H]2CN(C(=O)c3cnccc3C)C[C@]2(C(=O)O)C1`, for which the INHIBITION was -9.48%.
On to `CN(Cc1ccccc1)C(=O)c1nc(S(C)(=O)=O)n2ccccc12`, for which the INHIBITION is recorded as 3.9%.
Take `c1csc(N2CCN(c3ncnc4sccc34)CC2)n1`: the INHIBITION is 16.93%.
Take `CN(CCc1cccs1)CCc1nccs1`: the INHIBITION worked out at 55.25%.
In the case of `O=C(c1cccs1)N1CCC(n2nc(-c3ccco3)ccc2=O)CC1`, the INHIBITION was 38.1%.
With `COc1ccc(N2CCN(C(=O)CCc3n[nH]c(C)n3)CC2=O)cc1`, the INHIBITION is 62.3%.
As for `Cc1cc(NC(=O)NCC(C)N2CCOCC2)n(C)n1` (configuration not stated), the INHIBITION is given as 25.53%.
The same measure for `COc1ccc(N2CCC(N3CCOC(C(F)(F)F)C3)CC2)cc1` (configuration not stated): 10.95%; for `CCn1cc(CN2CCCN(C(=O)C3=NN(C)C(=O)CC3)CC2)cn1`: 59.73%.
The same measure for `CCn1c(NCc2ccccn2)nc2c(C)nn(C)c2c1=O`: 50.9%; for `COCCCN(C)C(=O)c1cccc(Nc2cnccn2)c1`: -5.53%; for `CCC1c2ccsc2CCN1C(=O)NCc1ccc(C)nc1` (configuration not stated): 11.09%.
As to `CCc1oc(C(=O)NC(C)Cc2cnccn2)cc1CN1CCCC1` (configuration not stated), the INHIBITION came out at 12.11%.
For `CN(C)S(=O)(=O)c1csc(C(=O)N2CCSCC2)c1`, the INHIBITION is 68.33%.
For the molecule `Cc1nccn1-c1ccc(NC(=O)C2CCCN2Cc2ccoc2)cc1` (configuration not stated), the INHIBITION is on record as 29.13%.
The same measure for `CCc1ccccc1OCC(=O)N1CCOCC1c1ncon1` (configuration not stated): 53.58%; for `CCc1nc(C)sc1CN1CC[C@](O)(CC)[C@H](O)C1`: 20.36%.
For the molecule `CNC(=O)CCN(C)c1nc(-c2ccncc2)nc2c1CCNC2`, the INHIBITION is reported as 24.54%.
In the case of `COc1ccc2c(c1)CCCN(C(C)C(=O)NC(N)=O)C2` (configuration not stated), the INHIBITION came out at 6.92%.
In the case of `c1ccc(CNCC2Cn3nnc(-c4ccncc4)c3CO2)nc1` (configuration not stated), the INHIBITION is given as 2.87%.
The same measure for `CCOC1CC2(CCN(Cc3nccn3C)CC2)C1`: 16.98%; for `NC1(C(=O)NCCC2CN(Cc3ccco3)CCO2)CCCC1` (configuration not stated): 18.98%.
Take `COC(=O)CNC(=O)CSCc1nc(O)c2cc(C(C)C)sc2n1`: the INHIBITION is 5.36%.
Then `Fc1cnc(N2CCC3(CC2)CN(Cc2cccs2)CCO3)nc1`, with 43.29%; and `Cc1ccc(OCCC(=O)N2CCC(c3nncn3C)CC2)c(C)c1`, with 7.74%.
The same measure for `COCC(=O)N1CCC2(CC1)COCCN2Cc1ccc(F)cc1`: -5.65%; for `CCN(Cc1ccc2c(c1)OCCO2)C(=O)NCc1cc[nH]n1`: 21.31%.
Then `NC1CCc2nc(-c3ccncc3)nc(Nc3cccc(F)c3)c2C1` (configuration not stated), with -23.54%; and `O=C(C1CC1)N(Cc1ccc2cc[nH]c2c1)C1CC1`, with 11.43%; and `CN(C)c1ncc(-c2ccncc2)c(CCNC(=O)C2CC2)n1`, with -33.32%.
As to `Cc1cccc(C)c1OC1CN(C(=O)C2CCN(C(=O)N(C)C)CC2)C1`, the INHIBITION is 24.23%.
Consider `CC1(C(N)=O)CCCN(c2cnccn2)C1` (configuration not stated), for which the INHIBITION is recorded as -4.8%.
The same measure for `Cc1cc(C(=O)Nc2cc(C3CC3)n[nH]2)c2c(C)nn(C)c2n1`: 40.99%.
Then `CN(C)CC(=O)NC1CC(C)(C)Cc2nc(C(C)(C)C)ncc21` (configuration not stated), with 68.39%.
For `CC(C)OC(=O)CC(NC(=O)CCn1cccn1)c1ccccc1` (configuration not stated), the INHIBITION is listed as 67.28%.
Then `COc1ccc(CN2CCc3ncnc(OC(C)C)c3CC2)cc1`, with 10.69%.
With `NC(=O)NCCC(=O)N1CCC(c2cc(-c3ccccc3Cl)n[nH]2)CC1`, the INHIBITION was 31.25%.
Regarding `O=C(c1cnc(-c2ccccn2)s1)N1CCCC(n2cccn2)C1` (configuration not stated), the INHIBITION was 51.94%.
The same measure for `CN(C)C(=O)CN1CC=C(c2cnn(Cc3ccccc3)c2)CC1`: 21.95%.
As to `CN(C)C(=O)CN1CCC2(C1)CN(CC1CCOC1)C2` (configuration not stated), the INHIBITION is listed as -54.01%.
On to `CCN1CCCc2cc(CN3CCc4c(nc(C)[nH]c4=O)C3)ccc21`, for which the INHIBITION is on record as -9.49%.
The same measure for `Cc1ccc(C(=O)NCCNC(=O)c2cncnc2C(C)C)cc1F`: 57.34%; for `CN(C)[C@@H]1CCN(C(=O)Cc2cccs2)[C@H]1Cc1ccncc1`: -23.59%; for `CSCCCN1CCC(c2nnc(Cn3ccnc3)n2C2CC2)CC1`: 54.29%.
The same measure for `CC1c2ncc(CNC(=O)C3CC3)n2CCN1CC1CCC1` (configuration not stated): 35.07%; for `CCOCCCNC(=O)C1(C)CCC(=O)N1c1ccccc1F` (configuration not stated): 19.99%; for `c1ccc(CN2C[C@H]3CC[C@@H](C2)N(Cc2nnc(C4CC4)o2)C3)cc1`: -14.49%.
The same measure for `CCc1nc(NC(=O)NCCc2cccc(C)n2)nn1C`: 21.14%.
With `O=C(c1cc2c(s1)CCC2)N1CCN(c2cnccn2)CC1`, the INHIBITION is reported as -32.45%.
The same measure for `O=C(CCN1CCCCO1)NC1CCCN(CC2CCCCC2)C1` (configuration not stated): -0.88%; for `CCn1nc2c(cc1=O)CN(Cc1cc(C)on1)CC2`: 73.01%; for `CN1CC(=O)c2sc(NCCc3ccccc3)nc2C1`: -24.17%.
Then `CC(C)(C)C(=O)N1CCCC1c1nc(O)cc(-c2ccccn2)n1` (configuration not stated), with -10.16%; and `CCS(=O)(=O)N(C)c1ccc(C(=O)N2CCCC(C)C2)cc1` (configuration not stated), with 62.77%; and `O=C(CCOc1ccccc1)N1CCCC(c2ncc[nH]2)C1` (configuration not stated), with 2.06%.
The same measure for `CN(C)C(C(=O)N1CCN(CCn2cccc2)CC1)c1ccc(F)cc1` (configuration not stated): 31.51%.
`CCn1ncc2c1C(COC)N(C(=O)c1cccs1)CC2` (configuration not stated): the INHIBITION came out at -23.14%.
In the case of `CC(=O)N1CCC(c2cccc(-c3cccc(C(=O)O)c3)n2)CC1`, the INHIBITION is recorded as 23.7%.
For the molecule `O=C(C1CCCCC1)N1CCC2(CCCN2CC2CC2)CC1`, the INHIBITION is recorded as 24.15%.
The same measure for `CN(C)C(=O)COCc1cncc2c1CCN(Cc1ccccn1)C2`: 41.93%; for `O=C(CN1CC(c2ccccc2)CC1=O)N1CCC(c2ncc[nH]2)CC1` (configuration not stated): -63.6%; for `COCc1ncc(CN2CCC3(CCNC(=O)CC3)CC2)cn1`: 53.55%.
Then `CC(C)C[C@H](N)c1nnc(SCC(N)=O)o1`, with 31.02%; and `Cc1nnsc1CN(C)C(=O)CN1CC2(CCNCC2)OC1=O`, with -7.96%.
Then `COc1ccc(C[C@H]2CN(C(=O)c3ccc(C)nc3)CC[C@@H]2OC)cc1`, with 15.57%; and `CCC(CC)CN1C[C@@H]2OCCN(Cc3cnn(C)c3)[C@@H]2C1`, with 56.78%.
